Entries with a potency or affinity are not part of this list. Active and inactive are the calls of the source. No rule for the calls is given here.
Target: Kelch-like ECH-associated protein 1 (Homo sapiens) + Nuclear factor erythroid 2-related factor 2 (Homo sapiens) (UniProt Q14145+Q16236)
Assay: disruptors of Keap1 binding to Nrf2 peptide – biochemical, fluorescence polarization, cherry-picked samples, dose response (AID 588683);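 also: Kelch domain of Keap1 binding a fluorescein-labelled 9mer Nrf2 peptide; more negative means stronger inhibition of peptide binding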
Conditions: plate reader; series mostly up to 26 µM

Chain of Kelch-like ECH-associated protein 1 (Homo sapiens) + Nuclear factor erythroid 2-related factor 2 (Homo sapiens) (Q14145 whole entry, looked up, the tested form may be a part): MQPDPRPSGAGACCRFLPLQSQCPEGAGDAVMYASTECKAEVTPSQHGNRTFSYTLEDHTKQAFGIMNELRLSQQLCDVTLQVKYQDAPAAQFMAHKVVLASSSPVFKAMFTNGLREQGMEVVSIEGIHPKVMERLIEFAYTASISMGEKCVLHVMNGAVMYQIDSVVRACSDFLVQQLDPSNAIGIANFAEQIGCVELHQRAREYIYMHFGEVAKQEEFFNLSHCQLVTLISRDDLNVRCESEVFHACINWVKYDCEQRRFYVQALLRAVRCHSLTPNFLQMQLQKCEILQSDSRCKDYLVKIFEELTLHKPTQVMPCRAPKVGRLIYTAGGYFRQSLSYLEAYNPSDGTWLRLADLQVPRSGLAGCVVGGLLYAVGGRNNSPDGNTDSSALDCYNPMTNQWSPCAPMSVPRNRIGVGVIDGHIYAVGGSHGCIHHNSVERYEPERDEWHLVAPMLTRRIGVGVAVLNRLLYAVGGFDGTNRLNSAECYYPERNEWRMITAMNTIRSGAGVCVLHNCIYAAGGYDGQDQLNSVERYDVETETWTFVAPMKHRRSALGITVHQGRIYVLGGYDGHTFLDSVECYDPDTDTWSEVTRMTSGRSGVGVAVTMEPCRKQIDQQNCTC
Chain of Kelch-like ECH-associated protein 1 (Homo sapiens) + Nuclear factor erythroid 2-related factor 2 (Homo sapiens) (Q16236 whole entry, looked up, the tested form may be a part): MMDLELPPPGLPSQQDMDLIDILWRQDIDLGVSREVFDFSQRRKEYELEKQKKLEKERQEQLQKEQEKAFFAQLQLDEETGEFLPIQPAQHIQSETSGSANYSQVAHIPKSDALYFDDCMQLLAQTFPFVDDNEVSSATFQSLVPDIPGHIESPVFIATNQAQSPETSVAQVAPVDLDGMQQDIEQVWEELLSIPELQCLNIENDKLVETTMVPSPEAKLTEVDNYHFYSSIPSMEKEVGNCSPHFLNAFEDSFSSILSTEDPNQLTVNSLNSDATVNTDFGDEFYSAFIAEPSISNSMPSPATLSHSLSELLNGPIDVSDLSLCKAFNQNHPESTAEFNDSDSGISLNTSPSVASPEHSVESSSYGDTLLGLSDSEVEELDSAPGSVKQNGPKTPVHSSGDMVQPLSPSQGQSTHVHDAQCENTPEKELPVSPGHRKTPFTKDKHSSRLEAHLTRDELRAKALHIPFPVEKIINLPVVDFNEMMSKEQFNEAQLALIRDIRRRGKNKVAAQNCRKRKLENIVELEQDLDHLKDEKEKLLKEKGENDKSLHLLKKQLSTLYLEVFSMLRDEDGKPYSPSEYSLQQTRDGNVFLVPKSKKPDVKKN

outcome, inactive:
Cc1cc[n+](-c2[nH]c(=O)sc2/C=N/NC([S-])=Nc2ccccc2)cc1
Cc1cccn2c(=O)c3cc(S(=O)(=O)c4ccccc4)c(=N)n(Cc4cccnc4)c3nc12
O=C(NNC(=O)c1ccc(Br)o1)c1csc(N2CCOCC2)n1
CCOc1ccc(OCCCC(=O)N(CC)CC(=O)Nc2c(F)cccc2F)cc1
COc1ccc(C2N3CC4(C)CN2CC(C)(C3)C4O)cc1 (configuration not stated)
Cc1nnsc1C(=O)N1CCN(c2ccc(F)cc2)CC1
O=S(=O)([O-])CCC[n+]1c(SCCCS(=O)(=O)O)sc2ccc(Cl)cc21
O=[N+]([O-])c1cc(C(F)(F)F)ccc1NC1CCN(Cc2ccccc2)CC1
C=CCn1ccc(=NC=C(C#N)C#N)c2ccccc21
CC(=O)Nc1c(N)c2ccccc2oc1=O
Cc1ccc(OC(C)C(=O)N2CCN(c3ccccn3)CC2)cc1 (configuration not stated)
CC(C)(C)c1cc[n+](-c2[nH]c(=O)sc2/C=N/NC([S-])=Nc2ccccc2)cc1
CC1=CC(=C2N=C(c3ccccc3)OC2=O)C=C(C)O1
O=C1CCn2c1c(O)c1ccccc1c2=O
S=C1SCN(CC2CC2)CN1CC1CC1
Cc1ccc(C2C3CN(C(C)C)CC=C3C(C#N)=C(N)C2(C#N)C#N)cc1 (configuration not stated)
CCOc1ccc(NC(=O)COC(=O)CCN2C(=O)C3CC=CCC3C2=O)cc1OCC (configuration not stated)
N/C(=N/OC(=O)c1ccc(Cl)cc1)c1ncc([N+](=O)[O-])s1
CC1(C)CC(=O)C2=C(C1)OC(N)=C(C#N)C2c1cc2c(cc1[N+](=O)[O-])OCO2 (configuration not stated)
COC(=O)c1cc(N2CCN(C)CC2)nc2ccccc12
CN1C(=O)c2cccc3c(S(N)(=O)=O)ccc1c23
N#Cc1c(SCC(=O)Nc2nncs2)sc2c(O)cc(=O)[nH]c12
CCN(CC)C(=O)C1c2ccccc2Oc2ccccc21
O=C(CN1C(=O)NC2(CCCC2)C1=O)Nc1ccc(C(F)(F)F)cc1
O=C(Nc1ccccn1)C1CCN(S(=O)(=O)c2ccc3c(c2)OCCO3)CC1
Cc1cc(C)c2c(SC(C)C)nc(N)nc2n1
OC(CCN1CCC2(CC1)OCCO2)C(F)(F)F (configuration not stated)
CC(C)C1OC2(C)OC(=N)C1(C#N)C(C#N)(C#N)C2c1ccccc1 (configuration not stated)
C=CCOc1ccc(C=NNc2ccc(S(=O)(=O)Nc3ccccc3C(=O)O)cc2[N+](=O)[O-])cc1OC
COCCCN1C(=O)c2ccc(C(=O)Nc3ccc(C)cc3C)cc2C1=O
COc1ccccc1CNC(=O)c1ccccc1NS(C)(=O)=O
CCOC(=O)c1c(=O)n(O)c2ccc(OC)cc2[n+]1[O-]
COc1cc2c3nnc(-c4ccc(F)cc4)c-3cn(Cc3ccccc3)c2cc1OC
CN(CC(=O)Nc1cc(C(F)(F)F)ccc1-n1cncn1)Cc1ccccc1N1CCOCC1
O=[N+]([O-])c1ccc(S(=O)(=O)c2ccccc2)nc1
O=C(O)c1cccc(-n2cccc2/C=C2/NC(=O)N(c3ccc(Cl)cc3)C2=O)c1
NC(=O)CC(NC(=O)Cc1cccc2ccccc12)c1ccc(NCc2ccccc2)c([N+](=O)[O-])c1 (configuration not stated)

Source: PubChem BioAssay AID588683 (Broad Institute, 2011)
